The nature of assay [1]: ATG_XTT_Cytotoxicity: Cytotoxicity Assessment in the Attagene TRANS-FACTORIAL HepG2 Assay (AID 2283584).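 For AC50: cells exposed to compound for 24 h before reading; active means loss of viability signal versus DMSO baseline.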 In short, it runs like this:
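XTT readout of cell number in transfected HepG2 cells, 24 h post-dosing; DMSO serves as negative control and baseline, with activity taken as loss of viability signal.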

Assay [2] can be described thus: TOX21_p53_BLA_p2_viability: Viability Assessment in the Tox21 HCT-116 p53 Agonism Beta-lactamase Assay, Phase 2 (AID 2283591).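 Note: actives lower the ATP signal meaning cytotoxicity.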 In short, it runs like this: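 HCT116 p53-bla cells, 4000/well, dosed after 5 h plating (217-fold dilution of DMSO stocks) and incubated 16 h at 37C. Viability taken as cellular ATP by CellTiter-Glo luminescence after 30 min RT; signal loss marks cytotoxicity.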

In assay [3] the target is Cellular tumor antigen p53 (Homo sapiens) (UniProt P04637). Put plainly: TOX21_p53_BLA_p2_ratio: Tox21 HCT-116 p53 Agonism Beta-lactamase Assay, Ratio, Phase 2 (AID 2283592). Summed up:
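Readout: blue/green (460/530 nm) FRET emission ratio after 2 h CCF4-AM loading at room temperature, excitation 405 nm. HCT116 p53 bla cells, 16 h compound exposure at 37C, 5% CO2; agonist direction fitted against DMSO baseline.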

Assay [4] can be described thus: TOX21_p53_BLA_p3_viability: Viability Assessment in the Tox21 HCT-116 p53 Agonism Beta-lactamase Assay, Phase 3 (AID 2283593).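 Note: cells exposed to compound for 16 h before reading.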 In short, it runs like this: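 HCT116 cells, 4000/well, dosed 5 h after plating by pin transfer (217-fold dilution from DMSO stock) and incubated 16 h at 37C, 5% CO2. Viability read as ATP luminescence with CellTiter-Glo after 30 min at room temperature.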

Assay [5] has as its target Cellular tumor antigen p53 (Homo sapiens) (UniProt P04637). Put plainly: TOX21_p53_BLA_p3_ratio: Tox21 HCT-116 p53 Agonism Beta-lactamase Assay, Ratio, Phase 3 (AID 2283596). In short, it runs like this:
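Cells were seeded at 4000/well, rested 5 h at 37C, then dosed with DMSO compound solutions (217-fold dilution) for 16 h. CCF4-AM substrate was loaded for 2 h at room temperature, and the 460/530 nm emission ratio was fitted for gain of signal versus DMSO.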

Assay [6] is described as follows: TOX21_p53_BLA_p4_viability: Viability Assessment in the Tox21 HCT-116 p53 Agonism Beta-lactamase Assay, Phase 4 (AID 2283597).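 Note: hits lower the luminescence signal meaning cytotoxicity.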 Summed up:
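ATP content by CellTiter-Glo luminescence, 30 min RT, read after the beta-lactamase ratio step. Cells: HCT116, 4000/well, compound added after 5 h, exposure 16 h at 37C. Signal loss = reduced viability.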

Assay [7] addresses Cellular tumor antigen p53 (Homo sapiens) (UniProt P04637). Put plainly: TOX21_p53_BLA_p5_ratio: Tox21 HCT-116 p53 Agonism Beta-lactamase Assay, Ratio, Phase 5 (AID 2283599). Summed up:
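HCT-116 p53-bla cells (4000/well) plated 5 h, dosed with compound (217-fold DMSO dilution) for 16 h at 37 C; CCF4-AM substrate 2 h at room temperature. Activity is the 460/530 nm emission ratio (405 nm excitation), fitted in gain-of-signal direction versus DMSO.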

Assay [8] in a line: TOX21_p53_BLA_p5_viability: Viability Assessment in the Tox21 HCT-116 p53 Agonism Beta-lactamase Assay, Phase 5 (AID 2283600). Summed up:
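ATP luminescence (CellTiter-Glo, 30 min, RT) served as the viability read-out, with loss of signal indicating cytotoxicity. Compounds in DMSO were pinned at a 217-fold dilution onto 4000 cells/well and incubated 16 h, 37C.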

The target in assay [9] is Cellular tumor antigen p53 (Homo sapiens) (UniProt P04637). Put plainly: TOX21_p53_BLA_p4_ratio: Tox21 HCT-116 p53 Agonism Beta-lactamase Assay, Ratio, Phase 4 (AID 2283601). Summed up:
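HCT-116 p53 beta-lactamase reporter cells (4000/well) preincubated 5 h, then compound (217-fold dilution of DMSO stock) for 16 h at 37C. CCF4-AM substrate added 2 h at room temperature; 460/530 nm emission ratio fitted upward versus DMSO.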

Drawing on PubChem BioAssay (EPA / NIEHS), this text covers outcome and AC50 for 22 molecules.

Each structure is given as a SMILES string. “And” between values parts separate entries of the source, which are not always exact repeats. Equal entries are not always repeated. Records with an inconclusive call do not appear. A structure can be active in one record and inactive in another. The source made the active and inactive calls. Rule for the calls: active = hit-call score of the fitted dose curve at least 0.9, where 1 is the maximum; inconclusive = response in the unintended direction; inactive = score below 0.9. Peptide text beside a SMILES is read from it.

Chain of Cellular tumor antigen p53 (Homo sapiens) (P04637 whole entry, looked up): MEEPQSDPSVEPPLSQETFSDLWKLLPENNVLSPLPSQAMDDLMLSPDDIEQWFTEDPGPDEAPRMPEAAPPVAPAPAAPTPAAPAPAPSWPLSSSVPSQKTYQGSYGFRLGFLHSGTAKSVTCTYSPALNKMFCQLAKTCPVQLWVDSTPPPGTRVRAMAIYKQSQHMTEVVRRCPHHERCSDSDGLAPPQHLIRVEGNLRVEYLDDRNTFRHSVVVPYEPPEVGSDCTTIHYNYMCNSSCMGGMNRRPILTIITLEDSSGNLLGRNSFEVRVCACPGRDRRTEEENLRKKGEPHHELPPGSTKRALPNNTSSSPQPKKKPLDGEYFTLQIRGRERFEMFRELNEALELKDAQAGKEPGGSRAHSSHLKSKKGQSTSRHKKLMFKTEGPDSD

Consider `CC(C)c1ccc(O)c(C(C)C)c1`, for which the call in assay [1], in [2], in [3], in [4], in [5] and in assay [7] was inactive. Further, the call in [8] was inactive. Besides, the AC50 (commonly the concentration at which the activity in the assay is half-maximal) is 44.7 µM (active) in assay [6] and 81 µM (active) in assay [9].

With `N=C1C=CC(=C(c2ccc(N)cc2)c2ccc(N)cc2)C=C1`, the result in assay [1], in [2], in assay [4], in assay [6] and in assay [9] was inactive. For the same molecule, the AC50 in [3] was 54.2 µM (active); in assay [5] it was 60.4 µM (active); in [7], 67.3 µM (active).

For `O=C(O[C@@H]1Cc2c(O)cc(O)cc2O[C@@H]1c1cc(O)c(O)c(O)c1)c1cc(O)c(O)c(O)c1`, the outcome in assay [1], in assay [2], in [3], in assay [4], in [5] and in [6] was inactive. Further, the result in assay [7], in assay [8] and in [9] was inactive.

As for `CCCCC1C(=O)N(c2ccccc2)N(c2ccccc2)C1=O`, the call in assay [1], in assay [2], in assay [3], in [4], in assay [5] and in [6] was inactive. Moreover, the outcome in [7], in [8] and in [9] was inactive.

As to `CCCCC(=O)O`, the outcome in assay [1], in assay [2], in [3], in assay [4], in [5] and in [6] was inactive. Further, the outcome in assay [7], in assay [8] and in [9] was inactive.

`O=C(Oc1ccccc1)c1ccccc1C(=O)Oc1ccccc1`: the outcome in [1], in assay [2], in assay [3], in [4], in assay [5] and in [6] was inactive. For the same molecule, the result in [7] and in assay [9] was inactive.

`C[Si](C)(C)N[Si](C)(C)C`: the molecule was called inactive in assay [1], in assay [2], in assay [3], in assay [4], in [5] and in assay [6]. The outcome in [7], in [8] and in assay [9] was inactive.

As for `Cc1noc(NS(=O)(=O)c2ccc(N)cc2)c1C`, the molecule was classed as inactive in assay [1], in assay [2], in assay [3], in assay [4], in assay [5] and in assay [6]. Moreover, the outcome in assay [7], in assay [8] and in assay [9] was inactive.

In the case of `Oc1ccc(-c2ccccc2)c(Cl)c1`, the results for the AC50 in assay [1], in assay [6] and in [9] were 159 µM (active), 60.8 µM (active) and 76.2 µM (active), respectively. For the same molecule, the molecule was called inactive in [1], in [2], in assay [3], in assay [4], in [5] and in assay [7]. Further, the outcome in [8] was inactive.

As for `COc1ccc(C(=O)/C(Br)=C\C(=O)O)cc1`, the call in assay [1], in assay [2], in [4] and in assay [8] was inactive. Further, the AC50 was 86.2 µM (active) in [2]; 24.8 µM (active) and 24.2 µM (active) in [3]; 74.8 µM (active) in [4]; 14.4 µM (active) and 25.8 µM (active) in assay [5]; 76.7 µM (active) and 44.5 µM (active) in assay [6]; 21 µM (active) and 21.6 µM (active) in assay [7]. In addition, the AC50 in assay [8] is 39.1 µM (active); in [9], 60 µM (active) and 27.2 µM (active).

In the case of `CC1(C)CCC[C@]2(C)[C@H]3CC(=O)O[C@]3(C)CC[C@@H]12`, the molecule was called inactive in [1], in [2], in assay [3], in assay [4], in [5] and in [6]. Also, the outcome in assay [7], in assay [8] and in assay [9] was inactive.

Regarding `CC(C)[N+](C)(CCOC(=O)C1c2ccccc2Oc2ccccc21)C(C)C`, the molecule was classed as inactive in assay [1], in assay [2], in [3], in assay [4], in assay [5] and in assay [6]. The outcome in assay [7], in assay [8] and in assay [9] was inactive.

For `CC(C)(CO)COC(=O)C(C)(C)CO`, the result in [1], in [2], in [3], in [4], in assay [5] and in [6] was inactive. The outcome in [7], in assay [8] and in [9] was inactive.

As for `c1ccc(Nc2cccc3ccccc23)cc1`, the outcome in assay [1], in assay [2], in [4], in assay [5], in [7] and in assay [8] was inactive. The outcome in [9] was inactive. The AC50 is 71.1 µM (active) in assay [2]; 77.1 µM (active) and 81.1 µM (active) in assay [3]; 43.6 µM (active) and 82.6 µM (active) in [6]; 82.2 µM (active) in assay [7]; 74.3 µM (active) in assay [9].

Turning to `Cc1c[nH]c(=O)[nH]c1=O`, the molecule was called inactive in assay [1].

Take `CCOB(OCC)OCC`: the call in assay [1] was inactive.

For `COC(=O)[C@H](Cc1ccccc1)NC(=O)[C@@H](N)CC(=O)O` (H-Asp-Phe-OMe), the call in assay [1], in assay [2], in assay [3], in [4], in [5] and in [6] was inactive. The result in [7], in assay [8] and in assay [9] was inactive.

In the case of `O=C(Cl)c1ccc(C(=O)Cl)cc1`, the molecule was classed as inactive in assay [1], in [2], in [3], in assay [4], in [5] and in [6]. Moreover, the result in assay [7] and in assay [9] was inactive.

Consider `O=C1CCCCCCCCCCCN1`, for which the molecule was classed as inactive in [1], in assay [2], in [3], in [4], in assay [5] and in assay [6]. In addition, the result in [7], in assay [8] and in [9] was inactive.

Turning to `Fc1ccc(Br)cc1`, the outcome in [1], in assay [2], in assay [3], in assay [4], in assay [5] and in [6] was inactive. The outcome in assay [7] and in [9] was inactive.

As to `C=C(C)C(=O)OCC(O)COc1ccc(C(C)(C)c2ccc(OCC(O)COC(=O)C(=C)C)cc2)cc1` (stereo not given), the outcome in [1], in assay [3], in assay [4], in [7], in [8] and in [9] was inactive. The AC50 in assay [2] is 69.2 µM (active); in assay [5], 86.7 µM (active); in assay [6] it was 46.1 µM (active).

For `O=C(O)/C=C/c1ccccc1`, the result in assay [1], in [2], in [3], in [4], in assay [5] and in [6] was inactive. For the same molecule, the result in assay [7], in assay [8] and in assay [9] was inactive.
